In PubChem BioAssay AID493168 (National Center for Advancing Translational Sciences (NCATS), 2011):
Records with an inconclusive call do not appear. Values without a mark were called inactive. Calls of active or inactive are those of the source. The call rests on the fitted dose curve; in most records, active means well fitted inhibition curve with a large enough effect; inconclusive means small, poorly fitted or top-dose-only effect, or effect the other way; inactive means flat fitted curve, though single readings scatter.

These molecules were tested against Ubiquitin carboxyl-terminal hydrolase 2 (Homo sapiens) (UniProt O75604) (assay: Confirmation Assay for Inhibitors of Ubiquitin-specific Protease USP2a Using CHOP2 as the Reporter). Details: USP2 core, Ub-CHOP2 coupled reporter fluorescence; series mostly up to 38.3 µM; activity change, negative = inhibition: at the top concentration.
How it was run: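 USP2 core (10 nM final) was preincubated with compound for 30 min at RT in Tris-HCl pH 8.0, CaCl2, beta-mercaptoethanol, CHAPS. Ub-CHOP2 and reporter substrate (25 nM final each) were added, and fluorescence (Ex 485/Em 531 nm) was read after 60 min.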
Further: nearly all actives have a fitted effect of over 55% in size.
Potency means the concentration at half of the fitted maximal effect.
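Wherever activity change, negative = inhibition is given: plate controls were DMSO wells for no effect and full inhibition by NEM control for full effect.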

Sequence of Ubiquitin carboxyl-terminal hydrolase 2 (Homo sapiens) (O75604 whole entry, looked up): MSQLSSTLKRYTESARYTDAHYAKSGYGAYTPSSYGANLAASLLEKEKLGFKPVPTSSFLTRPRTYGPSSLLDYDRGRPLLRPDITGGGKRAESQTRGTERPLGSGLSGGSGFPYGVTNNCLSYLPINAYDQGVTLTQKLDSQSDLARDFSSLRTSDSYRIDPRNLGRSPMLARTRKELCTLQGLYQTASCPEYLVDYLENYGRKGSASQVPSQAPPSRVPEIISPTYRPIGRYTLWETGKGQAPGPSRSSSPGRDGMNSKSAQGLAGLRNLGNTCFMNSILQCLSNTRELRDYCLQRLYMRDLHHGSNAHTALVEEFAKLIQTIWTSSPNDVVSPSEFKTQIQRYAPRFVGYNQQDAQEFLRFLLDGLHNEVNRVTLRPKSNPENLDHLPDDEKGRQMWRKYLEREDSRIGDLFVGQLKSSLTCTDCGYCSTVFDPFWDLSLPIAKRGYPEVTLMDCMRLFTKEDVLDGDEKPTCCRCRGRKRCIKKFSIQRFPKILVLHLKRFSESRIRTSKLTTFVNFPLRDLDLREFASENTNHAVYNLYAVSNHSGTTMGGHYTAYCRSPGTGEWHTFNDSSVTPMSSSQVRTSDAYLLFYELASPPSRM

Compound	activity change, negative = inhibition [%]	Potency
Cc1ccc(C2=[N+]([O-])C(C)N(O)C2(C)C)o1 (centres undefined)	-1.21	–
Cc1cc(C(=O)CSc2nnc(Nc3ccccc3F)s2)c(C)n1CC1CCCO1 (centres undefined)	-1.04	–
CC(C)(C)C1C=C(Sc2ccccc2)C(=O)O1 (centres undefined)	-0.936	–
O=C(c1ccccc1)N1CCN(C(=O)N2CCCCC2)CC1	-1.38	–
COCc1cc(C)nc(OCC(=O)N/N=C\c2cc(C)n(-c3cccc(C(F)(F)F)c3)c2C)c1C#N	0.0262	–
CC(C)c1ccc(C2=C(O)c3ccccc3C(=O)C2=O)cc1	-0.0729	–
Cc1ccc(C(=O)O/N=C/c2c(C(F)(F)F)nn(C)c2Sc2ccc(Cl)cc2)cc1	1.05	–
COc1ccc(-n2c(O)c(/C=N/n3cnnc3)c3ccccc3c2=O)cc1	3.94	–
Cc1nn(C)cc1CNC(=O)c1ccc(Br)o1	-0.0545	–
COc1ccc(CC(NC(C)=O)C(=O)NC2CCN(c3nc(C)cc(C)c3C#N)CC2)c(OC)c1 (centres undefined)	-0.456	–
N#Cc1c(NC(=O)CSc2ncnc3sccc23)oc(-c2ccco2)c1-c1ccco1	–	13.1 µM (active)
CCCn1c(C)cc(C)c(C#N)c1=O	7.38	–
N#CC(c1ccccc1)c1ccc(C(=O)c2ccc(F)cc2)cc1 (centres undefined)	3.03	–
COc1ccc(-n2c(SCC(=O)N3CCN(c4ccccc4)CC3)nc3c(c2=O)SCC3)cc1	-6.88	–
C=CC[C@H](CC(=O)N[C@H](CO)Cc1ccccc1)C(=O)N[C@H](COC(=O)[C@@H](CC=C)CC(=O)OC(C)(C)C)Cc1c[nH]c2ccccc12	-0.7	–
CCCn1c(NC(=O)c2ccc(Br)cc2)nc2ccccc21	-2.73	–
Cc1cc(N2CCOCC2)nc(SCC(=O)c2ccc(Cl)cc2)n1	5.19	–
CCOC(=O)C1CCN(C(=O)COC(=O)c2c(C)c(CC)nc3ccccc23)CC1	-0.67	–
CCN=C1SC(C(=O)Nc2cccc(OCC)c2)CC(=O)N1CC (centres undefined)	4.78	–
Cc1cccc(Nc2nc(NCc3ccco3)c3ccccc3n2)c1	-6.47	–

Compound	activity change, negative = inhibition [%]	Potency
O=S(=O)(NC1CCSc2ccccc21)c1ccccc1 (centres undefined)	-6.24	–
O=[N+]([O-])c1c(NCCO)cc(N2CCN(Cc3ccc4c(c3)OCO4)CC2)c2nonc12	0.18	–
O=C(NCc1ccccc1)C1CCC1	1.49	–
CC(C(=O)Nc1ccc(C(=O)O)c(O)c1)N1C(=O)/C(=C\c2ccco2)SC1=S (centres undefined)	–	16.5 µM (active)
Cn1c2ccccc2c2nnc(SC3CCOC3=O)nc21 (centres undefined)	1.63	–
N#Cc1cccc(C(=O)N(CCc2ccccc2)Cc2cccs2)c1	-0.668	–
COc1ccc(C(=O)N/C(=C\c2cccs2)C(=O)N2CCN(C)CC2)cc1OC	-3.45	–
CCN1C(=O)CSc2ccc(C(=O)NC3CCCCC3)cc21	2.08	–
COc1ccc(C(=O)C[N+]2(C)CCOCC2)cc1	2.16	–
Cc1ccc(/C=C2/SC(=S)N(c3ccc(S(=O)(=O)Nc4nccs4)cc3)C2=O)cc1	–	6.56 µM (active)
C#CCOCCOCCOCCNc1nc(N2CCN(C(=O)CCCCCCCCCCNC(=O)Cn3cc(CCCCCN)nn3)CC2)nc(N2CCN(C(=O)CCCCCCCCCCNC(=O)[C@H]([C@@H](C)CC)n3cc(CCCCCN)nn3)CC2)n1	–	4.65 µM (active)
CCOC(=O)c1c(C)c(C(=O)O)n(C)c1C	7.14	–
O=C(CSc1ncccc1-c1nc2ccccc2[nH]1)Nc1ccc2c(c1)OCCO2	-2.15	–
c1coc(CNC2CCCCCCC2)c1	2.9	–
Cc1ccc(C(C)C)c(OCc2nn(CC(=O)c3ccc(OC(F)F)cc3)c3[n+]2CCCCC3)c1	-5.42	–
CCOc1ccc(S(=O)(=O)N(CC(=O)O)c2ccccc2)cc1	3.64	–
COc1ccccc1N1CCN(c2cc(C)nc3nc(C)nn23)CC1	0.0596	–
CCCCC(OC(=O)c1cc2occc2n1C)C(=O)NCC1CCCO1 (centres undefined)	5.21	–
O=C(CCNc1cccc(Cl)c1)c1ccco1	-4.03	–
